In PubChem BioAssay AID759 (NMMLSC, 2007):
Hit rate of the full screen: of about 190,000 compounds, about 270 (0.14%) were called active. Inconclusive results (about 2%) are left out. Many of the other results were omitted from the sample, so actives are more common in it than they were. Unmarked numbers belong to inactive results.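 Rule for the calls: active = GTP binding activity at least 20% away from the 100% baseline, either lowered as inhibitor or raised as activator; inconclusive = flagged as likely green fluorescent, judged across all proteins in the well; inactive = the rest.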

molecular target: GTPase HRas (Homo sapiens) (UniProt P01112); experiment: HRas wt fluorescent GTP binding changes, either direction – biochemical, wildtype, bead-based flow cytometry, multiplex, primary screen (AID 759); conditions: GST-Ras wt beads, Bodipy-FL-GTP binding, at 10 µM, actives lie on both sides;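 note: 0% = unlabeled GTP competition control and 100% = no-compound control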
Sequence (P01112 whole entry, looked up): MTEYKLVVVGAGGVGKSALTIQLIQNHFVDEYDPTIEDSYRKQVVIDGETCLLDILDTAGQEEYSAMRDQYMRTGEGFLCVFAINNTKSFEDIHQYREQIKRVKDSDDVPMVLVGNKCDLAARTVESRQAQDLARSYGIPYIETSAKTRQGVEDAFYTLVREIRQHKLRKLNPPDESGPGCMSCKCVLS

Structure (SMILES)	GTP binding activity
CCCC(C)n1[nH]c(=O)c2c1NC(=O)CSC2c1ccc(OC)c(OC)c1 (stereo not given)	98%
Cc1ccsc1C(=O)C1CCCN(Cc2ccc(O)cc2)C1 (stereo not given)	98%
COc1ccc(CN2C(=O)NC(=O)/C(=C\c3ccc(OC)c(OC)c3OC)C2=O)cc1	97%
CC1=CC(=Cc2sc3ccccc3[n+]2C)C=C(C)O1	103%
CCOc1ccc(C2SCC(=O)Nc3c2c(C)nn3C2CCOC(C)(C)C2)cc1 (stereo not given)	73% (active)
